Assay results from PubChem BioAssay AID1981 (Southern Research Specialized Biocontainment Screening …, 2009).
In all, about 2,200 compounds went through this assay and about 480 (22%) were called active. The list is a sample of the results. Entries with a potency or affinity are not part of this list. Unmarked numbers belong to inactive results. No rule for the calls is given here.

test: S. Typhimurium GFP fluorescence modified counterscreen for PhoP regulon inhibitor project dose response (AID 1981); conditions: 4 h; series mostly up to 150 µM; inhibition: at the top concentration;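 also: 0% = induced DMSO wells and 100% = uninduced wells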

**Q.** For `O=C(NC1CCN(C(=O)N2c3ccccc3Sc3ccccc32)CC1)c1ccco1`, which “inhibition” value is on record?
**A.** -18.3%

**Q.** For `Cc1cc(CNC(=O)Nc2ccc3c(c2)OCO3)nn1C`, which “inhibition” value is on record?
**A.** -1.45%

**Q.** Which “inhibition” value does the source give for `O=C(COc1ccc2ccccc2c1)N1CCN(CC2CC3C=CC2C3)CC1` (centres undefined) here?
**A.** -22.7%

**Q.** For `COCC(=O)N(Cc1ccco1)c1nnc(C2CCOC2)s1` (centres undefined), which “inhibition” value is on record?
**A.** -13.3%

**Q.** For `CCCc1nn(C)c2c1C(c1cccnc1)C(C#N)=C(N)O2` (centres undefined), which “inhibition” value is on record?
**A.** 10.6%

**Q.** With `CCOC(=O)C1(S(=O)(=O)c2ccccc2)CCN(Cc2ccc(Cl)cc2)CC1` as the compound, how does the “inhibition” value read?
**A.** 6.33%

**Q.** For `O=C(CN1C(=O)c2ccccc2C1=O)N1CCN(c2ccccn2)CC1`, which “inhibition” value is on record?
**A.** -16.9%

**Q.** For `Cc1ccc(/C=C/c2nnc(-c3ccc(C)cc3)o2)cc1`, which “inhibition” value is on record?
**A.** -10.9%

**Q.** Which “inhibition” value does the source give for `COc1ccc(C2CC(c3ccccc3)=NN2c2ccc(/C=N/NC(=O)c3ccncc3)cc2)cc1` (centres undefined) here?
**A.** -10.1%

**Q.** With `CC(=O)n1cc(/C=N/NC(=O)c2sc(C)nc2C)c2ccccc21` as the compound, how does the “inhibition” value read?
**A.** 12.1%

**Q.** Which “inhibition” value does the source give for `COc1ccc2ccccc2c1/C=N/NC(=O)c1sc(N)c(C#N)c1C` here?
**A.** 8.92%

**Q.** For `COc1ccc(OCCn2cc(/C=N/NC(=O)c3ccncc3)c3ccccc32)cc1`, which “inhibition” value is on record?
**A.** -13.5%

**Q.** Which “inhibition” value does the source give for `COc1ccc2c(c1)CC1(CN2C)C(=O)NC(=O)N(c2ccc(F)cc2)C1=O` (centres undefined) here?
**A.** 1.85%

**Q.** For `O=C1Nc2ccc(F)cc2C12SCCS2`, which “inhibition” value is on record?
**A.** 2.27%

**Q.** For `Cc1cc2ncn(CC(O)COc3cccc(C(=O)O)c3)c2cc1C` (centres undefined), which “inhibition” value is on record?
**A.** -1.34%

**Q.** For `COc1cc([N+](=O)[O-])cc(/C=N/NC(=O)c2cccnc2)c1O`, which “inhibition” value is on record?
**A.** 27.7%

**Q.** Which “inhibition” value does the source give for `COc1cc([N+](=O)[O-])ccc1NC(=O)CN(C)C` here?
**A.** 7.69%

**Q.** With `C#CC(C)(CC)NC(=O)c1cc(OC)c(OC)c(OC)c1` (centres undefined) as the compound, how does the “inhibition” value read?
**A.** -16.3%

**Q.** For `CC(C)(C)c1cc2cccnc2n1Cc1cccc(Cl)c1`, which “inhibition” value is on record?
**A.** 10.3%

**Q.** Which “inhibition” value does the source give for `COc1ccc(Cl)cc1C(=O)Nc1ccc(NC(=O)c2ccco2)cc1` here?
**A.** 2.6%

**Q.** Which “inhibition” value does the source give for `O=C(O)CCc1nn2c3ccccc3n(CC(=O)c3ccccc3)c2nc1=O` here?
**A.** -7.66%

**Q.** Which “inhibition” value does the source give for `Nc1ncncc1-c1ccc(Cl)cc1` here?
**A.** 23.2%

**Q.** For `Nc1c(-c2ccccc2)cnn1-c1cccc([N+](=O)[O-])c1`, which “inhibition” value is on record?
**A.** 6.43%

**Q.** Which “inhibition” value does the source give for `CCOC(=O)C1CCCN(C(=O)Cc2ccc(Cl)cc2)C1` (centres undefined) here?
**A.** -1.97%

**Q.** Which “inhibition” value does the source give for `CC1=CC(C)C2(CO)COC(c3ccccc3O)C1C2C` (centres undefined) here?
**A.** -11.4%

**Q.** With `CNc1nc(-c2ccccn2)nnc1-c1ccccc1` as the compound, how does the “inhibition” value read?
**A.** 5.61%

**Q.** For `Nc1nc(Nc2ccc(Cl)cc2)n[nH]1`, which “inhibition” value is on record?
**A.** 1.77%

**Q.** With `Cc1ccc2c(CN3CCC(C)CC3)cc(=O)oc2c1` as the compound, how does the “inhibition” value read?
**A.** 14.3%

**Q.** With `Cc1[nH]c2ccccc2c1C1=NNC(=Nc2ccc(F)cc2)SC1` as the compound, how does the “inhibition” value read?
**A.** 4.54%

**Q.** With `CCN1/C(=C/C(C)=C/c2sc3ccccc3[n+]2CC)Sc2ccccc21` as the compound, how does the “inhibition” value read?
**A.** -25.4%

**Q.** Which “inhibition” value does the source give for `COc1ccc(C(=O)COc2nc(C)cc(C)c2C#N)cc1` here?
**A.** -2.08%

**Q.** With `Cc1cc(-c2csc(NC(=O)c3ccc(S(=O)(=O)N(C)C)cc3)n2)c(C)n1-c1ccccc1` as the compound, how does the “inhibition” value read?
**A.** 37.3%

**Q.** With `CC1(C)CC(=O)c2c(nc3ccccc3c2N)C1` as the compound, how does the “inhibition” value read?
**A.** 15.4%

**Q.** Which “inhibition” value does the source give for `Cc1nn(-c2ccc(Cl)cc2)c2[nH]c(=O)c(CNCc3ccc4c(c3)OCO4)cc12` here?
**A.** -13.3%

**Q.** With `CC(O)c1ccc(OCCN(C)c2ccccn2)cc1` (centres undefined) as the compound, how does the “inhibition” value read?
**A.** -4.92%

**Q.** Which “inhibition” value does the source give for `Cc1cc(C)n(-c2ccc(C(=O)Nc3nc4ccccc4s3)cc2)n1` here?
**A.** 22.7%

**Q.** For `CC(=O)c1c(N2CCN(C(=O)C3CCCO3)CC2)nc(=S)n(-c2ccccc2)c1C` (centres undefined), which “inhibition” value is on record?
**A.** -7.59%

**Q.** For `O=S(=O)(Cc1ccccc1Cl)N1CCN(Cc2ccc3c(c2)OCO3)CC1`, which “inhibition” value is on record?
**A.** -16.8%

**Q.** For `Cc1ccc(-n2c(C)cc(C3=NNC(=NC4CC4)SC3)c2C)cc1C`, which “inhibition” value is on record?
**A.** -3.95%

**Q.** For `Cc1nc2ccccc2c(=O)n1/N=C/c1ccc(N(C)C)cc1`, which “inhibition” value is on record?
**A.** -8.07%

**Q.** With `c1ccc(Cc2nnc(-c3ccccc3)o2)cc1` as the compound, how does the “inhibition” value read?
**A.** -14.2%

**Q.** For `NCCCCCc1nnc(SCc2ccc(Cl)c(Cl)c2)o1`, which “inhibition” value is on record?
**A.** 2.34%

**Q.** With `O=C(c1ccc(-c2ccccc2)cc1)c1ccccc1C(=O)N1CCOCC1` as the compound, how does the “inhibition” value read?
**A.** -16.8%

**Q.** Which “inhibition” value does the source give for `COc1ccc(N2CCN(C(=O)C3CCCO3)CC2)cc1` (centres undefined) here?
**A.** 0.62%

**Q.** For `O=C(c1ccc(Cl)cc1Cl)C1(n2cncn2)Oc2ccccc2C1O` (centres undefined), which “inhibition” value is on record?
**A.** -5%

**Q.** With `Cc1cccc(-n2ncc3c(NCc4ccc5c(c4)OCO5)ncnc32)c1` as the compound, how does the “inhibition” value read?
**A.** -7.68%

**Q.** For `Brc1ccc2cccnc2c1`, which “inhibition” value is on record?
**A.** -12.2%

**Q.** Which “inhibition” value does the source give for `O=C1C2C3c4ccccc4C(c4ccccc43)C2C(=O)N1c1cccc2cccnc12` (centres undefined) here?
**A.** -8.36%

**Q.** With `Cc1ccc(C=Nc2ccccc2C(N)=O)cc1` as the compound, how does the “inhibition” value read?
**A.** 17.5%

**Q.** Which “inhibition” value does the source give for `CCOc1c(Br)cc(CNCc2cccs2)cc1OC` here?
**A.** -0.6%

**Q.** For `Clc1ccc(Cn2ncc3c(NCc4ccco4)ncnc32)c(Cl)c1`, which “inhibition” value is on record?
**A.** 5.71%

**Q.** With `Cc1ccc(NC(=O)CCCSc2nc3ccccc3[nH]2)cc1` as the compound, how does the “inhibition” value read?
**A.** 28.1%

**Q.** For `O=C(Nc1cccnc1)c1cc(F)cc(F)c1`, which “inhibition” value is on record?
**A.** -0.92%

**Q.** With `Cc1cc(C)c2nc(NNC(=O)c3ccc(S(=O)(=O)N4CCCCC4)cc3)sc2c1` as the compound, how does the “inhibition” value read?
**A.** 17.3%

**Q.** With `COC(=O)c1sccc1NC(=O)C1C2C=CC(O2)C1C(=O)O` (centres undefined) as the compound, how does the “inhibition” value read?
**A.** -1.72%

**Q.** For `Nc1ccc(C(=O)OCc2nc3ccccc3[nH]2)cc1`, which “inhibition” value is on record?
**A.** -1.26%

**Q.** With `CCOc1ccc(/C=N/O)cc1` as the compound, how does the “inhibition” value read?
**A.** -0.89%

**Q.** For `CCN1CCN(C(=O)c2ccc(COc3ccc(Cl)cc3)o2)CC1`, which “inhibition” value is on record?
**A.** 10.1%

**Q.** For `CCOc1ccc(CCNC(=O)c2cc3sc(Cl)cc3n2C)cc1OCC`, which “inhibition” value is on record?
**A.** -3.59%
